Each structure is given as a SMILES string. Unmarked numbers belong to inactive results. For part of these data: Results with a measured potency or affinity are listed apart. The source made the active and inactive calls. Unless noted, no rule for the calls is given here.

Data on 21 compounds can be found in PubChem BioAssay.

Assay [1] can be described thus: antimalarial activity against Dd2 strain (AID 2302;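 active = growth inhibition above 50% at the single 2 µM test dose, taken to imply half-maximal potency below 2 µM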;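 also: 0% = DMSO untreated growth and 100% = chloroquine plus artemisinin killed control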). As to conditions: P. falciparum Dd2 in RBCs, LDH growth readout, 72 h; at 2 µM; stronger effect = higher value.
Assay [2] can be described thus: human hepatoma cell viability loss – ATP luminescence, cytotoxicity control for P. falciparum antimalarial project, primary screen (AID 2303;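 active = inhibition above 50%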;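 also: 0% = DMSO wells and 100% = digitonin-killed cells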). As to conditions: HepG2 viability, 24-48 h, at 10 µM, stronger effect = higher value.
The target in assay [3] is L-lactate dehydrogenase (Plasmodium falciparum (isolate CDC / Honduras)) (UniProt Q27743). In words: PfLDH activity inhibition – cell lysate, 3D7 strain, counter-screen for P. falciparum growth inhibition project (AID 2304).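 Also: 0% = vehicle and 100% = reference inhibitor.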 As to conditions: P. falciparum 3D7 crude extract, LDH APAD/NBT absorbance; at 2 µM; stronger effect = higher value.
Chain of L-lactate dehydrogenase (Plasmodium falciparum (isolate CDC / Honduras)) (Q27743 whole entry, looked up): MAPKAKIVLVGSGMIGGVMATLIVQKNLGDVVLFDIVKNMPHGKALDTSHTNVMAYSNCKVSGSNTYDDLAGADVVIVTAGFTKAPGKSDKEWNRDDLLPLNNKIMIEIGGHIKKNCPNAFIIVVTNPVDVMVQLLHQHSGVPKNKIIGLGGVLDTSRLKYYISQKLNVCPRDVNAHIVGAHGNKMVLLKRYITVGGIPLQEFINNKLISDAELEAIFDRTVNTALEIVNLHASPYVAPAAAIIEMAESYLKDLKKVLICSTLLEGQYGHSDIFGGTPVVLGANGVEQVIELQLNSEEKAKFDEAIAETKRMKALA
Assay [4] in a line: inhibition of 3D7 malaria parasite growth – strain 3D7 (AID 2306).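 Also: 0% = DMSO wells and 100% = chloroquine plus artemisinin control wells.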 The following applies: P. falciparum 3D7 erythrocytic growth, LDH absorbance, 72 h; at 2 µM; stronger effect = higher value.
Assay [5] has as its target Calcium-dependent protein kinase 1 (Plasmodium falciparum (isolate 3D7)) (UniProt P62344). As to the kind of experiment: PfCDPK1 kinase inhibitors, biochemical, TCAMS library (AID 1159585; cut-off not given, nearly all actives have IC50 up to about 0.98 µM;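 also: inhibitors leave more ATP so luminescence rises with inhibition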). As to conditions: recombinant PfCDPK1, Kinase-Glo ATP depletion luminescence.
Assay [6] has as its target Plasmodium falciparum protein kinase 6 (PK6, PF3D7_1337100) (UniProt Q8IDW1). As to the kind of experiment: PfPK6 kinase inhibitors, biochemical, TCAMS library (AID 1159586). The following applies: recombinant PfPK6, Kinase-Glo ATP depletion luminescence.
The target in assay [7] is Protein kinase 7 (PK7), Plasmodium falciparum 3D7 (PF3D7_0213400) (UniProt Q7YTF7). In words: inhibition of Plasmodium PK7 catalytic activity – biochemical, TCAMS antimalarial set, Kinase-Glo luminescence (AID 1159587). As to conditions: recombinant PfPK7, Kinase-Glo ATP depletion luminescence. On the technique in general: Kinase-Glo reads ATP consumption through a luciferase reaction.
Chain of Protein kinase 7 (PK7), Plasmodium falciparum 3D7 (PF3D7_0213400) (Q7YTF7 1-343): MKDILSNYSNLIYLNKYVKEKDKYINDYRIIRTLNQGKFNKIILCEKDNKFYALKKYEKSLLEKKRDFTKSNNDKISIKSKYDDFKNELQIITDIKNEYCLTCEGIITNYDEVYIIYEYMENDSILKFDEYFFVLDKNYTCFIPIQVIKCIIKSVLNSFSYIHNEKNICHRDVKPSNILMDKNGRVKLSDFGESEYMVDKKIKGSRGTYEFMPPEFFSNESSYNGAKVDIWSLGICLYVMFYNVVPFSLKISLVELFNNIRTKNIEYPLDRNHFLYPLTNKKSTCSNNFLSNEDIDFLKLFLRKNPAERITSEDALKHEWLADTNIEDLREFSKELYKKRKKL

Assay [8] addresses Calcium-dependent protein kinase 4 (Plasmodium falciparum (isolate 3D7)) (UniProt Q8IBS5). As to the kind of experiment: PfCDPK4 kinase inhibitors, biochemical, TCAMS library (AID 1159588; cut-off not given, nearly all actives have IC50 up to about 0.91 µM). As to conditions: recombinant PfCDPK4, Kinase-Glo ATP depletion luminescence.

Chain of Plasmodium falciparum protein kinase 6 (PK6, PF3D7_1337100) (Q8IDW1 1-305): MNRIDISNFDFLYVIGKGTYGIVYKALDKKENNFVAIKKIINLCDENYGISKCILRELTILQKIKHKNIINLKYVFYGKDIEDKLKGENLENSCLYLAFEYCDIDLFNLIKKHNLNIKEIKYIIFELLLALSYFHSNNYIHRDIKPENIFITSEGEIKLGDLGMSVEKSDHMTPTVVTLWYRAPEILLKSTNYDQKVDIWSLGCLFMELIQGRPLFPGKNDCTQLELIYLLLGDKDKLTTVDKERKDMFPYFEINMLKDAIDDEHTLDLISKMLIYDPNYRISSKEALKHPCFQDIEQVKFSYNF
Chain of Calcium-dependent protein kinase 1 (Plasmodium falciparum (isolate 3D7)) (P62344 whole entry, looked up): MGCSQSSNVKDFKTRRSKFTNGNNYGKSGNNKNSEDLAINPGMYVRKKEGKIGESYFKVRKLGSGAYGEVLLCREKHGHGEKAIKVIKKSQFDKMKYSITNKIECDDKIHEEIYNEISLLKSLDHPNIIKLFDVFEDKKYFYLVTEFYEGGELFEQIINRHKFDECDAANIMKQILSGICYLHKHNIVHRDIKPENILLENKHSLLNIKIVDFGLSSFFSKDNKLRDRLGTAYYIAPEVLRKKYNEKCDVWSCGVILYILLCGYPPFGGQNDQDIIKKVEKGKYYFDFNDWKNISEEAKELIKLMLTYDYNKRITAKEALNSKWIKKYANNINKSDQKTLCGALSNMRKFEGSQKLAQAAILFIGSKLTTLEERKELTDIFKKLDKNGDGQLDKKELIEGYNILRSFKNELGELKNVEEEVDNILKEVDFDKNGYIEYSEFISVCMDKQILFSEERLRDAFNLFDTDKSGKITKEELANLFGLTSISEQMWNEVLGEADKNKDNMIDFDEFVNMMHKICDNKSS
Chain of Calcium-dependent protein kinase 4 (Plasmodium falciparum (isolate 3D7)) (Q8IBS5 whole entry, looked up): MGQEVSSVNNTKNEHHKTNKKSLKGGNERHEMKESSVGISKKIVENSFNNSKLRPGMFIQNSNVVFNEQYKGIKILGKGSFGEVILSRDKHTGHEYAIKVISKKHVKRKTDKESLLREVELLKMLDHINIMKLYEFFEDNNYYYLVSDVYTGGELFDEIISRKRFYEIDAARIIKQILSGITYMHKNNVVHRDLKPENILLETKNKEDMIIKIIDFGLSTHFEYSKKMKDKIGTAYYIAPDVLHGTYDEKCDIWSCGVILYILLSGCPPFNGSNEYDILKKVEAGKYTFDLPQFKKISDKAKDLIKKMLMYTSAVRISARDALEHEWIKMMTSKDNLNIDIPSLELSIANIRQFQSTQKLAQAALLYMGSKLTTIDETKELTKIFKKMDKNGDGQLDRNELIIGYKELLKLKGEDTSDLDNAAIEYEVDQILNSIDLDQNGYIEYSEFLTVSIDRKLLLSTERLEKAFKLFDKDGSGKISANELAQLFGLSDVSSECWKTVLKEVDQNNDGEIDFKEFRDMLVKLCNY

For orientation: inhibition means the drop in the measured response relative to a control, in per cent. Take `CC(Oc1ccc(Cl)cc1)C(=O)Nc1cc(C(F)(F)F)ccc1N1CCOCC1` (stereo not drawn): the growth inhibition in assay [1] and in assay [4] was 97% (active) in each case. Besides, the inhibition in assay [2] is 14%; in assay [3], -6%. Besides, the outcome in assay [5], in assay [6], in assay [7] and in assay [8] was inactive.
On to `Cn1cncc1C(=O)Nc1ccc(-c2ccc(-c3nc4ccc(C(F)(F)F)cc4[nH]3)cc2)cc1`, for which the growth inhibition in assay [1] was 33%; in assay [4] it was 102% (active). In addition, the inhibition in assay [2] was 24%; in assay [3], 5%. Further, the result in assay [5], in assay [6], in assay [7] and in assay [8] was inactive.
For the compound `Nc1ncc(-c2ccc3nccc(-c4ccncc4)c3c2)cc1S(=O)(=O)N1CCCCC1`, the growth inhibition in assay [1] and in assay [4] was 100% (active) in each case. For the same compound, the inhibition in assay [2] was 25%; in assay [3] it was 3%. In addition, the result in assay [5], in assay [6], in assay [7] and in assay [8] was inactive.
Regarding `CCOc1ccc(C(=O)Nc2cc(Br)c3c(c2)CNCC3)cc1C(F)(F)F`, the growth inhibition in assay [1] was 22%; in assay [4], 98% (active). In addition, the values for the inhibition in assay [2] and in assay [3] were 15% and 6%, respectively. For the same compound, the outcome in assay [5], in assay [6], in assay [7] and in assay [8] was inactive.
As to `CCC(C)c1ccc(-n2c(Nc3ccccc3)nc3cc(S(N)(=O)=O)ccc32)cc1` (stereo not drawn), the growth inhibition in assay [1] was 28%; in assay [4] it was 88% (active). Further, the figures for the inhibition in assay [2] and in assay [3] were 0% and 4%, respectively. Further, the result in assay [5], in assay [6], in assay [7] and in assay [8] was inactive.
In the case of `COc1ccc2ncc(F)c(NC(=O)C3CCC(NCc4cc5c(F)cccc5[nH]4)CC3)c2n1` (stereo not drawn), the growth inhibition in assay [1] is 29%; in assay [4], 91% (active). The inhibition was 39% in assay [2] and -1% in assay [3]. Besides, the result in assay [5], in assay [6], in assay [7] and in assay [8] was inactive.
Regarding `Cc1nc(-c2ccc(-c3ccc(NC(=O)Nc4ccc(I)c(OCCN(C)C)c4)cc3)c(C)c2)no1`, the growth inhibition in assay [1] was 92% (active); in assay [4] it was 101% (active). The inhibition in assay [2] was 47%; in assay [3] it was 2%. The outcome in assay [5], in assay [6], in assay [7] and in assay [8] was inactive.
For the compound `O=C(Nc1ccsc1)Nc1cccc(-c2cccc(-c3nc4ccc(F)cc4[nH]3)c2)c1`, the values for the growth inhibition in assay [1] and in assay [4] were 41% and 100% (active), respectively. Moreover, the inhibition is 46% in assay [2] and 2% in assay [3]. The result in assay [5], in assay [6], in assay [7] and in assay [8] was inactive.
Consider `COc1ccccc1NC(=O)Nc1cccc(-c2ccc(-c3nc4c(C)cccc4[nH]3)s2)c1`, for which the growth inhibition in assay [1] was 46%; in assay [4], 100% (active). Moreover, the inhibition in assay [2] was 19%; in assay [3], 3%. The result in assay [5], in assay [6], in assay [7] and in assay [8] was inactive.
Take `CN(C)C(=O)CN1CCN(c2ncnc(N3CCc4c([nH]c5ccccc45)[C@@H]3c3ccc4c(c3)CCO4)n2)CC1`: the growth inhibition in assay [1] is 98% (active); in assay [4], 99% (active). Also, the inhibition in assay [2] was 12%; in assay [3] it was -1%. The result in assay [5], in assay [6], in assay [7] and in assay [8] was inactive.
Regarding `Cc1cccc2[nH]c(-c3ccc(-c4ccc(NC(=O)CN5CCN(C)CC5)cc4)s3)nc12`, the growth inhibition in assay [1] was 86% (active); in assay [4], 95% (active). The values for the inhibition in assay [2] and in assay [3] were 56% (active) and -9%, respectively. Also, the outcome in assay [5], in assay [6], in assay [7] and in assay [8] was inactive.
Turning to `CCCCN1CCCC[C@H]1[C@@H](O)c1ccnc2ccc(OCC)cc12`, the growth inhibition was 88% (active) in assay [1] and 100% (active) in assay [4]. Besides, the inhibition is 6% in assay [2] and -2% in assay [3]. The outcome in assay [5], in assay [6], in assay [7] and in assay [8] was inactive.
As for `O=C(NC1CCN(Cc2ccccc2O)C1)c1ccc(Cl)c(Cl)c1` (stereo not drawn), the growth inhibition in assay [1] was 62% (active); in assay [4] it was 92% (active). For the same compound, the values for the inhibition in assay [2] and in assay [3] were -9% and -1%, respectively. The outcome in assay [5], in assay [6], in assay [7] and in assay [8] was inactive.
Consider `O=C(Nc1cccc(-c2nn3ncccc3c2-c2ccnc(Nc3cccc(C(F)(F)F)c3)n2)c1)c1c(F)cccc1F`, for which the growth inhibition in assay [1] was 68% (active); in assay [4] it was 97% (active). The inhibition in assay [2] was 49%; in assay [3], -2%. For the same compound, the outcome in assay [5], in assay [6], in assay [7] and in assay [8] was inactive.
Consider `O=c1cc(NCCCNCc2ccc(Cl)c(Cl)c2)[nH]c2ccc(C(F)(F)F)cc12`, for which the results for the growth inhibition in assay [1] and in assay [4] were 68% (active) and 103% (active), respectively. In addition, the inhibition in assay [2] was 10%; in assay [3], -5%. For the same compound, the outcome in assay [5], in assay [6], in assay [7] and in assay [8] was inactive.
For `O=C(c1ccccc1)N1CCC(CN2CCOC(c3ccccc3)(c3ccccc3)C2)CC1`, the values for the growth inhibition in assay [1] and in assay [4] were 95% (active) and 94% (active), respectively. Besides, the figures for the inhibition in assay [2] and in assay [3] were 14% and 1%, respectively. Besides, the result in assay [5], in assay [6], in assay [7] and in assay [8] was inactive.
As to `COc1ccc(-c2ccc(NC(=O)c3cccc(C#N)c3)cc2)cc1CN1CCNCC1`, the growth inhibition was 47% in assay [1] and 101% (active) in assay [4]. The inhibition is 30% in assay [2] and 8% in assay [3]. In addition, the outcome in assay [5], in assay [6], in assay [7] and in assay [8] was inactive.
Regarding `CN(C)c1ccc(CN2CCCC(CNC(=O)c3ccc(-c4cccc(C(F)(F)F)c4)s3)C2)cc1` (stereo not drawn), the growth inhibition in assay [1] is 37%; in assay [4] it was 89% (active). Besides, the inhibition in assay [2] was 32%; in assay [3], 0%. The outcome in assay [5], in assay [6], in assay [7] and in assay [8] was inactive.
Turning to `CCCCCCCCCN(CCC)C(=O)[C@@H]1OC(C(=O)OC(c2ccccc2)c2ccccc2)=C[C@H](NC(=O)OC(C)(C)C)[C@H]1NC(C)=O`, the growth inhibition in assay [1] is 49%; in assay [4], 91% (active). Besides, the figures for the inhibition in assay [2] and in assay [3] were 0% and -1%, respectively. The outcome in assay [5], in assay [6], in assay [7] and in assay [8] was inactive.
Take `O=C(Nc1cccc(-c2nn3ccccc3c2-c2ccnc(Nc3ccc(Cc4ccncc4)cc3)n2)c1)c1c(F)cccc1F`: the growth inhibition in assay [1] and in assay [4] was 97% (active) each time. The results for the inhibition in assay [2] and in assay [3] were 43% and -1%, respectively. In addition, the result in assay [5], in assay [6], in assay [7] and in assay [8] was inactive.
With `CCc1c(CCNC/C=C/C=C/CNCCc2ccc(OC)c(OC)c2CC)ccc(OC)c1OC`, the growth inhibition in assay [1] is 99% (active); in assay [4], 100% (active). For the same compound, the inhibition was 75% (active) in assay [2] and 3% in assay [3]. Further, the result in assay [5], in assay [6], in assay [7] and in assay [8] was inactive.
